Measurements: PubChem BioAssay (NCI)
This is part of a sample that, as a whole, favours compounds with a hit. Of some 83,000 tested, about 20% had one in any assay.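 96-well plates, one dose, 48 hours. Percent growth reported; active if below 10.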 A number with no mark means an inactive call. Active and inactive are the calls of the source.

Each molecule was assayed on SR leukemia (assay: NCI-60 one-dose screen, 48 h (100 = growth as untreated, 0 = no growth, -100 = all killed)). Details: 10 µM.
With Oc1cccc(-c2nc3sccn3c2-c2ccncn2)c1 the growth was 60.1%. With CCOC(=O)c1cc(C(=O)c2cc(OC)c(OC)c(OC)c2)n2ccc(-c3cc[n+](CC(=O)c4cc(OC)c(OC)c(OC)c4)cc3)cc12 the growth was -16.4% (active). For C[C@H]1[C@H](OC(=O)CCC(=O)O)O[C@@H]2O[C@]3(C)CC[C@H]4[C@H](C)CC[C@@H]1[C@@]24OO3, the growth was -2.25% (active). Work on COc1ccc(C(=O)N/N=C/c2cc(C(F)(F)F)ccc2Cl)cc1 yielded a growth of 102%. COc1ccc(-c2cc(-c3ccc(Cl)cc3)nc(SCCCC(=O)NO)n2)cc1OC gave a growth of 19.7%. In the case of CCC(=O)OC1CCC2C3CCC(=O)OC3C(C)(CCC(=O)O)CC12C (stereo not drawn), the growth is reported as -21.1% (active). OCC1OC(n2ccc3c(NO)ncnc32)C(O)C1O (stereo not drawn) was tested, and the growth was -30.2% (active). Work on CC(C)(C)c1ccc(S(=O)(=O)N[C@H]2CC[C@H]3[C@@H]4CCc5cc(O)c([N+](=O)[O-])cc5[C@H]4CC[C@]23C)cc1 yielded a growth of 63.5%. With COc1cc(-c2nn(-c3cccc(NC(=O)CCNc4ccc(N5CCOCC5)cc4)c3)cc2-c2ccncc2)ccc1Cl the growth was 5.07% (active). Molecule COc1cc(-c2nn(-c3cccc(NC(=O)CN4CCOCC4)c3)cc2-c2cccnc2)ccc1Cl has a growth of 37.3%. Molecule O=C(CCCSc1nc(-c2ccccc2)cc(-c2ccc(Cl)cc2)n1)NO has a growth of 26.3%. In the case of CC(C)N(CCOc1cccc(-c2nc3sccn3c2-c2ccnc(S(C)(=O)=O)n2)c1)C(C)C, the growth is reported as 64.3%. O=C(CCC(C(=O)c1ccccc1)c1ccccc1)c1ccccc1 (stereo not drawn) gave a growth of 25.5%.
